Source: the supplement of paper PMC10849652
Targets with a hit are over-represented here; the source holds about 8,800 in all. About 0.5% of all pairs of compound and target were hits.

Experiments:
Experiment in all cases: log2 fold change, soluble protein after heating vs DMSO (PISA); higher = thermal stabilisation; K562 lysate, 10 uM; active = over 0.2 and 3.5 SD of the protein, either way, in both replicates (recomputed)
erlotinib = compound: C#Cc1cccc(Nc2ncnc3cc(OCCOC)c(OCCOC)cc23)c1 [erlotinib]
Summary of the method: (§1)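 K562 pellets were dounce-homogenised in PBS pH 7.4 containing 1 mM MgCl2, and the crude extract, at 1 mg/mL protein, was exposed to 10 μM compound for 30 min. Aliquots were heated for 3 min across 48°C-58°C, pooled, brought to 0.5% NP-40 at 4°C and spun at 21,000xg for 90 min, with the supernatant taken as soluble protein. TMTpro 16plex LC-MS/MS with equalised channel sums quantified that protein. Values are log-two fold changes in thermal stability relative to solvent controls, taken from duplicates.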

[1] = compound: C/C(=N\NC(=O)C1=CC(=CC=C1)S(=O)(=O)N2CCOCC2)/C3=C(C=CC(=C3)Cl)O
Summary of the method: as §1

[2] = compound: C1=CC(=CC=C1C2=NC3=C(N2)C=C(C=C3)C(=O)N)OC4=CC=C(C=C4)Cl
Summary of the method: as §1

[3] = compound: C1=CC2=C(C=CC(=C2)/C=C\3/C(=O)NC(=NCC4=CC=CS4)S3)N=C1
Summary of the method: as §1

[4] = compound: C1=CC2=NC=CN=C2C=C1/C=C/3\C(=O)NC(=O)S3
Summary of the method: as §1

[5] = compound: C1=CC=C(C=C1)C2=NC(=C(N2)C3=CC=NC=C3)C4=CC(=C(C=C4)Cl)O
Summary of the method: as §1

[6] = compound: C1=CC=C2C(=C1)C3=NNC4=CC=CC(=C43)C2=O
Summary of the method: as §1

[7] = compound: C1CCN(C1)C(=O)NC2=CC=CC(=C2)NC3=NC=C(C(=N3)NCCC4=CN=CN4)Br
Summary of the method: as §1

[8] = compound: C1CN(CCC1(CC2=CC=C(C=C2)Cl)N)C3=NC=NC4=C3C=CN4
Summary of the method: as §1

IRAK-1-4 Inhibitor I = compound: C1COCCN1CCN2C3=CC=CC=C3N=C2NC(=O)C4=CC(=CC=C4)[N+](=O)[O-] [IRAK-1-4 Inhibitor I]
Summary of the method: as §1

ibrutinib = compound: C=CC(=O)N1CCC[C@@H](n2nc(-c3ccc(Oc4ccccc4)cc3)c3c(N)ncnc32)C1 [ibrutinib]
Summary of the method: as §1

[9] = compound: CC(=O)c1cnc2ccc(-c3cc(Cl)c(O)c(Cl)c3)nc2c1N[C@H]1CC[C@H](CN(C)C)CC1
Summary of the method: as §1

ralimetinib = compound: CC(C)(C)Cn1c(N)nc2ccc(-c3[nH]c(C(C)(C)C)nc3-c3ccc(F)cc3)nc21 [ralimetinib]
Summary of the method: as §1

[10] = compound: CC(C)(O)CC(=O)NCCn1ccc2ncnc(Nc3ccc(Oc4cccc(C(F)(F)F)c4)c(Cl)c3)c21
Summary of the method: as §1

[11] = compound: CC(C)C1=C2N=C(C=C(N2N=C1)NCC3=CC=CC=C3)NCCCCCCN
Summary of the method: as §1

[12] = compound: CC1=C(C(CC(=O)N1)C2=CC=C(C=C2)C(F)(F)F)C(=O)NC3=C(C=C4C(=C3)C=NN4)F
Summary of the method: as §1

[13] = compound: CC1=C(C2=C(C=C1)C(=O)C3=CC=CC=C3N2CCCN)C
Summary of the method: as §1

[14] = compound: CC1=C(C=C(C=C1)NC(=O)C2=CC(=CC=C2)C(C)(C)C#N)NC3=CC4=C(C=C3)N=CN(C4=O)C
Summary of the method: as §1

[15] = compound: CC1=C(C=C(C=C1)NC(=O)C2=CC(=CC=C2)N(C)C)NC(=O)C3=CC=C(C=C3)O
Summary of the method: as §1

[16] = compound: CC1=CC=C(C=C1)SC2=C3C=C(SC3=CN=C2)C(=O)N
Summary of the method: as §1

Measured: log2 fold change

EIF2B3 (UniProt Q9NR50)
Sequence of UniProt Q9NR50 (Q9NR50 whole entry, looked up): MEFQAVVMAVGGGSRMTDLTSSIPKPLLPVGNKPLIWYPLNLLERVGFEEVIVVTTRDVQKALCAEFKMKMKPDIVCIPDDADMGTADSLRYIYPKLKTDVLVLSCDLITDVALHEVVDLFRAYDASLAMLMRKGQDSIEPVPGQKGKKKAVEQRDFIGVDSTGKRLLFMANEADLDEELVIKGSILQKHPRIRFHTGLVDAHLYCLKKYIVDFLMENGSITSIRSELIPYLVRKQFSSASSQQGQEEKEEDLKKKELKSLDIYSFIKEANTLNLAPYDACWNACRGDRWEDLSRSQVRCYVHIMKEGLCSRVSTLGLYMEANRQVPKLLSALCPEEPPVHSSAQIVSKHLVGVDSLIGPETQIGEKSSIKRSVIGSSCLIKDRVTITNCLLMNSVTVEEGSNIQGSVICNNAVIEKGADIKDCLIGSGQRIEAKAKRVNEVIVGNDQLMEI
inactive: erlotinib 0.01 | [1] 0.029 | [2] -0.019 | [3] -0.009 | [4] 0.024 | [5] 0.001 | [6] -0.003 | [7] 0.014 | [8] 0.018 | IRAK-1-4 Inhibitor I -0.01 | ibrutinib 0.007 | [9] 0.02 | ralimetinib 0.011 | [10] 0.005 | [11] 0.004 | [12] -0.004 | [13] -0.007 | [14] 0.043 | [15] 0.021 | [16] -0.004

GAA (UniProt P10253)
inactive: erlotinib 0.077 | [1] 0.046 | [2] 0.054 | [3] -0.041 | [4] -0.005 | [5] 0.006 | [6] -0.208 | [7] 0.007 | [8] 0.092 | IRAK-1-4 Inhibitor I 0.025 | ibrutinib 0.013 | [9] -0.011 | ralimetinib 0.054 | [10] -0.133 | [11] 0.009 | [12] 0.142 | [14] 0.028 | [15] 0.036 | [16] -0.084

GAPVD1 isoform 6 (UniProt Q14C86)
inactive: erlotinib 0.01 | [1] 0 | [2] -0.051 | [3] 0.01 | [4] 0.019 | [5] 0 | [6] -0.013 | [7] 0.007 | [8] -0.025 | IRAK-1-4 Inhibitor I -0.015 | ibrutinib 0.005 | [9] 0.003 | ralimetinib 0.031 | [10] -0.004 | [11] -0.018 | [12] 0.028 | [13] 0.008 | [14] 0.003 | [15] 0.011 | [16] 0.018

FXR2 (UniProt P51116)
inactive: erlotinib 0.018 | [1] 0.026 | [2] -0.01 | [3] -0.042 | [4] 0.022 | [5] -0.029 | [6] -0.092 | [7] -0.085 | [8] 0.003 | IRAK-1-4 Inhibitor I -0.075 | ibrutinib 0.027 | [9] -0.008 | ralimetinib 0.028 | [10] 0.004 | [11] 0.026 | [12] 0.024 | [13] 0.004 | [14] -0.005 | [15] -0.018 | [16] 0.011

FANCD2 isoform 1 (UniProt Q9BXW9)
inactive: erlotinib 0.059 | [1] 0.002 | [2] 0.019 | [3] -0.049 | [4] 0.01 | [5] 0.006 | [6] -0.092 | [7] -0.062 | [8] 0.095 | IRAK-1-4 Inhibitor I 0.036 | ibrutinib 0.01 | [9] -0.009 | ralimetinib 0 | [10] -0.066 | [11] 0.048 | [12] -0.02 | [13] -0.068 | [14] 0.071 | [15] 0.011 | [16] -0.008

FREM2 (UniProt Q5SZK8)
Sequence of UniProt Q5SZK8 (Q5SZK8 whole entry, looked up): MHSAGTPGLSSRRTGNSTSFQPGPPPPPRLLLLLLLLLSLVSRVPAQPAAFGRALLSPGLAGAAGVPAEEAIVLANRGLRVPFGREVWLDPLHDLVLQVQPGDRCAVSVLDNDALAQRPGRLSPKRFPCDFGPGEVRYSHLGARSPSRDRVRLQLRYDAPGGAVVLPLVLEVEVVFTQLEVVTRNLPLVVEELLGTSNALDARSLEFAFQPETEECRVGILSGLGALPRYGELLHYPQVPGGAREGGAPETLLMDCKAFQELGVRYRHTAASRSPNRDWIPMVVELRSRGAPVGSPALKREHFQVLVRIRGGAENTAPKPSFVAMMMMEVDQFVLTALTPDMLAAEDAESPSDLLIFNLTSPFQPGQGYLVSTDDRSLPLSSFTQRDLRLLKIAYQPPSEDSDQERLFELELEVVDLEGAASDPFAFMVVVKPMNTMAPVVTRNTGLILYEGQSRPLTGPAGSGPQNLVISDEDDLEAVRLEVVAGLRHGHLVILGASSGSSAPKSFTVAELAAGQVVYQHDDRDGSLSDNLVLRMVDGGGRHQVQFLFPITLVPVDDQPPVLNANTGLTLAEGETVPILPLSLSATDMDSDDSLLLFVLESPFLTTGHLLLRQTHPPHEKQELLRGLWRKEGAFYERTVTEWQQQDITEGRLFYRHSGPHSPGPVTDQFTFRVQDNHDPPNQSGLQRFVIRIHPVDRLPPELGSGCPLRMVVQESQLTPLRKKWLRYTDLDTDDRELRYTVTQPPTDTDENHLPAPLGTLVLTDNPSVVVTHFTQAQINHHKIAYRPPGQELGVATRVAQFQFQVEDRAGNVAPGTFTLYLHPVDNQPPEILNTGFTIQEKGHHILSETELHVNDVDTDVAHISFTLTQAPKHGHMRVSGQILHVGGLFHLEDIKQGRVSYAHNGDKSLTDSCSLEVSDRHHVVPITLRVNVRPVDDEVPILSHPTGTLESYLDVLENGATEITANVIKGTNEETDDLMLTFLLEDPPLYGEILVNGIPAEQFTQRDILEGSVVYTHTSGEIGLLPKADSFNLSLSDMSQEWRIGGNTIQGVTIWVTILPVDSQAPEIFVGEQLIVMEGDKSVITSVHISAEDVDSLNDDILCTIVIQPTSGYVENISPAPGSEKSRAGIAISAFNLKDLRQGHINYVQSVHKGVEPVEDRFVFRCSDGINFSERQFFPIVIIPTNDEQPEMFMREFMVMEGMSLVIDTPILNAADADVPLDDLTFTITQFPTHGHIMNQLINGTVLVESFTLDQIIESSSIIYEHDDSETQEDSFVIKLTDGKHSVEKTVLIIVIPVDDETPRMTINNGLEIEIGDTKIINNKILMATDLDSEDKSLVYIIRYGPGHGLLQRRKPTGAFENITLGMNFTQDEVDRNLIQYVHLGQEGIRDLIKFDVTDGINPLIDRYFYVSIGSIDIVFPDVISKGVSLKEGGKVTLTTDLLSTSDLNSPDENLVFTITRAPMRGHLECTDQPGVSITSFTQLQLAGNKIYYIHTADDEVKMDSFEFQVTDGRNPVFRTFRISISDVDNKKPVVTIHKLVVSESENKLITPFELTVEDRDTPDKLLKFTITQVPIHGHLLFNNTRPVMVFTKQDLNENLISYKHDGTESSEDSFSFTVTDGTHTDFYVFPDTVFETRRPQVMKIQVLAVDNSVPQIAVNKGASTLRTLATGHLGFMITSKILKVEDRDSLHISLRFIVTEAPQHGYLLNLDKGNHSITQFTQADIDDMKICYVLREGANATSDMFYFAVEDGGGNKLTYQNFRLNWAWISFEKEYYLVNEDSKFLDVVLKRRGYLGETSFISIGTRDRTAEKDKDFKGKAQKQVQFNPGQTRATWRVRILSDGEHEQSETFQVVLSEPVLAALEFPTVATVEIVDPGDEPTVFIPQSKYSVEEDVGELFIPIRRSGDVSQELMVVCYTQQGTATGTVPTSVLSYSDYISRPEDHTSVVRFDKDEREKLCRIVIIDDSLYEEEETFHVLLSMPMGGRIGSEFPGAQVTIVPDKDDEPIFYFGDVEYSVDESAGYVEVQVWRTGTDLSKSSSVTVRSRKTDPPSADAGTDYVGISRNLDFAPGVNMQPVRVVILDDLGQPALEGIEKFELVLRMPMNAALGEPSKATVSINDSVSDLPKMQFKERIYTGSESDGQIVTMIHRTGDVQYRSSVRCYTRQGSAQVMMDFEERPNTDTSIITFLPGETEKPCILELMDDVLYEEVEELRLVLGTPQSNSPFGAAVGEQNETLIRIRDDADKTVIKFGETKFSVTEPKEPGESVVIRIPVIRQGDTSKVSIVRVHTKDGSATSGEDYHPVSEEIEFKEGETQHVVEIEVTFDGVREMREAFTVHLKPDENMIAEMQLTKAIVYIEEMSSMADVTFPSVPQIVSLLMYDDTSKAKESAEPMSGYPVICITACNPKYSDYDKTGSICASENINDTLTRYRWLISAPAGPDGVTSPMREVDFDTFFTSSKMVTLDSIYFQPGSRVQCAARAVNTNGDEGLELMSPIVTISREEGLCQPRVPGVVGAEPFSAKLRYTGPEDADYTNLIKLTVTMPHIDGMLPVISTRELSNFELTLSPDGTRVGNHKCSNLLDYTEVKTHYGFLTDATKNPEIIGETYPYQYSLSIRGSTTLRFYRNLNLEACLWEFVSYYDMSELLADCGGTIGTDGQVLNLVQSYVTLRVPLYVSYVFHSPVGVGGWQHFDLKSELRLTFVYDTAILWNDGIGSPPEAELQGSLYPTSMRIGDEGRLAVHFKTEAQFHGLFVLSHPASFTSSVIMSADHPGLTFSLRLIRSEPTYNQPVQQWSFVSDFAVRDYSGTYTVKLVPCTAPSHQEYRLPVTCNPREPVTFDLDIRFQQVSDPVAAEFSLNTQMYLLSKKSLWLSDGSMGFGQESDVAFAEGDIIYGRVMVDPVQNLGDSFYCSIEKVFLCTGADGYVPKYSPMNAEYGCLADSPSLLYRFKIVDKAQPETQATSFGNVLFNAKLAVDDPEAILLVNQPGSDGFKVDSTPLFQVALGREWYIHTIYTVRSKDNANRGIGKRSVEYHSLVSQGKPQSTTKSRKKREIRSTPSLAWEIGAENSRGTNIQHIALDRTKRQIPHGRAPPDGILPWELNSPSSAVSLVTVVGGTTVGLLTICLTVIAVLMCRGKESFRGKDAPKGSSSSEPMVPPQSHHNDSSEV
inactive: erlotinib 0.015 | [1] -0.095 | [2] -0.109 | [3] -0.065 | [4] 0.047 | [5] 0.008 | [6] -0.051 | [7] -0.02 | [8] -0.021 | IRAK-1-4 Inhibitor I 0.009 | ibrutinib -0.062 | [9] 0.024 | ralimetinib -0.014 | [10] -0.042 | [11] -0.024 | [12] -0.06 | [13] -0.01 | [14] 0.079 | [15] 0.035 | [16] -0.073

GFPT1 (UniProt Q06210)
inactive: erlotinib 0.031 | [1] -0.008 | [2] 0.003 | [3] 0.013 | [4] -0.008 | [5] 0.001 | [6] -0.014 | [7] -0.021 | [8] 0.008 | IRAK-1-4 Inhibitor I 0.006 | ibrutinib 0.014 | [9] -0.014 | ralimetinib 0.002 | [10] -0.024 | [11] 0.022 | [12] -0.015 | [13] 0.012 | [14] 0.009 | [15] 0.014 | [16] 0.01

FMNL1 isoform 3 (UniProt O95466)
inactive: erlotinib -0.045 | [1] 0.045 | [2] -0.006 | [3] -0.102 | [4] -0.062 | [5] -0.004 | [6] 0.018 | [7] -0.006 | [8] 0.019 | IRAK-1-4 Inhibitor I -0.009 | ibrutinib 0.043 | [9] -0.002 | ralimetinib 0.038 | [10] -0.02 | [11] 0.023 | [12] 0.099 | [13] 0.03 | [14] 0.073 | [15] 0.015 | [16] 0.001

GEMIN4 (UniProt P57678)
Sequence of UniProt P57678 (P57678 whole entry, looked up): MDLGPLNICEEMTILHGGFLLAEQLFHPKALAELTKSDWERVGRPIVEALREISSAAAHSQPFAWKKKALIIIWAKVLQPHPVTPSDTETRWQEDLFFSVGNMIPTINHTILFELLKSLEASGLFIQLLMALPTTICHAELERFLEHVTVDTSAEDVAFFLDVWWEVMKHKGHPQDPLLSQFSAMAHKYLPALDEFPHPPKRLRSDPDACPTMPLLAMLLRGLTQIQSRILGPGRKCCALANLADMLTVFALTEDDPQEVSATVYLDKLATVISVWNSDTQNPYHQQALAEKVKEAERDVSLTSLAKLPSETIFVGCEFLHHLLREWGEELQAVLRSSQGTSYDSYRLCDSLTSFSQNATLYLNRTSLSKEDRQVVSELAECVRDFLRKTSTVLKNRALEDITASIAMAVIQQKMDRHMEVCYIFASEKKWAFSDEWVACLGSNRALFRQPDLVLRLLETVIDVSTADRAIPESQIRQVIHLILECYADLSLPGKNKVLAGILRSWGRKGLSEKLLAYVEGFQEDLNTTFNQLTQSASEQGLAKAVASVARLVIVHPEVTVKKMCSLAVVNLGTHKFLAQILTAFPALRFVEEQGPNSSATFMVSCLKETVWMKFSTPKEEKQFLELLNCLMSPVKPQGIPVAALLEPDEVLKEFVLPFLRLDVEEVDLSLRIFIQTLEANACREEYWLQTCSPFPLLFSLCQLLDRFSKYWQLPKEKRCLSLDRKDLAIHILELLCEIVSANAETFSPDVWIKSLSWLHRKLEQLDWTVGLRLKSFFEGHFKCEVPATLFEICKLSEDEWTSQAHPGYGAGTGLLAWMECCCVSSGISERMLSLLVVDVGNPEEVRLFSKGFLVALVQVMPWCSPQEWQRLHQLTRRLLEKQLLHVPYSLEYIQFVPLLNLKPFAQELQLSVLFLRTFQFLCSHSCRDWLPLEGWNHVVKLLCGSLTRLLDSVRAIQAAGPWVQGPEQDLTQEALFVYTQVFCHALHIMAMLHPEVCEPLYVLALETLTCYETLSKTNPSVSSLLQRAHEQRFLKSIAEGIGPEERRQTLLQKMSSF
inactive: erlotinib 0.023 | [1] -0.029 | [2] -0.036 | [3] 0.046 | [4] 0.038 | [5] -0.017 | [6] -0.032 | [7] -0.004 | [8] 0.018 | IRAK-1-4 Inhibitor I -0.023 | ibrutinib 0.003 | [9] -0.028 | ralimetinib 0.056 | [10] 0.001 | [11] 0.051 | [12] 0.007 | [13] -0.048 | [14] -0.005 | [15] 0.059 | [16] 0.011
